# Inconclusive results are not listed. Entries that show only a call come without a potency. A number with no mark means an inactive call. Calls of active or inactive are those of the source. The call rests on the fitted dose curve; in most records, active means well fitted curve in the direction sought with a large enough effect; inconclusive means small, poorly fitted or top-dose-only effect, or another doubt; inactive means no such curve, though single readings can be large; an effect the other way counts as inactive or inconclusive.
# Experiments:
# [1] = molecular target: Cellular tumor antigen p53 (Homo sapiens) (UniProt P04637); test: Primary qHTS for small molecule compounds that upregulate eGFP-tagged delta133p53alpha (in N-terminal) cells. (AID 2060322); settings: NCI-H358 eGFP-delta133p53alpha fluorescence, 24 h; activation: stronger effect = higher value; further: nearly all actives have a fitted effect of over 75% in size; further: potency means the concentration at half of the fitted maximal effect;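 on activation: cells pre-induced with doxycycline then dosed without doxycycline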
# Procedure, shortened: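 NCI-H358 cells pre-induced 24 h with 10 ng/ml doxycycline for eGFP-delta133p53alpha, plated dox-free and exposed 24 h at 37C to titrated compounds. Fixed, Hoechst-stained; gated GFP peak intensity by laser scanning cytometry, normalized to DMSO (0%) and 57.5 uM 5-azacytidine (100%).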
# [2] = molecular target: Aldehyde dehydrogenase, mitochondrial (Homo sapiens) (UniProt P05091); test: qHTS for Inhibitors of the Aldehyde Dehydrogenase Family (ALDH2) Primary screen (AID 2061308); settings: ALDH2 enzyme inhibition qHTS, 1536-well; series mostly up to 56 µM; further: nearly all actives have a fitted effect of over 55% in size
# [3] = molecular target: Retinaldehyde dehydrogenase 3 (Homo sapiens) (UniProt P47895); test: qHTS for Inhibitors of the Aldehyde Dehydrogenase Family (ALDH1A3) Primary screen (AID 2061315); settings: ALDH inhibition qHTS; series mostly up to 56 µM
# Sequence of Cellular tumor antigen p53 (Homo sapiens) (P04637 whole entry, looked up): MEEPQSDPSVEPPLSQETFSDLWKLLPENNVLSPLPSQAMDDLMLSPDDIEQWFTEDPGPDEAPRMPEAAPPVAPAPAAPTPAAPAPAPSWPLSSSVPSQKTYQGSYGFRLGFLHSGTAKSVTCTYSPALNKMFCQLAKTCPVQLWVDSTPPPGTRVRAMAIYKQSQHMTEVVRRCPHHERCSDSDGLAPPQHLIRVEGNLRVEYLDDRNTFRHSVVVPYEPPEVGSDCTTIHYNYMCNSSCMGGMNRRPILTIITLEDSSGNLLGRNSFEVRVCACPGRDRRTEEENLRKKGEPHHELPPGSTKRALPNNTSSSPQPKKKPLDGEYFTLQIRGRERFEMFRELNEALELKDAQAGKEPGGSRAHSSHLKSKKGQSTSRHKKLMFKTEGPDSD
SMILES,activation [1] [%],Potency [2],Potency [3],"activity change, negative = inhibition [2]","activity change, negative = inhibition [3]",Potency [1]
NC[C@H]1CCC[C@@H](CNC(=O)[C@@H](Cc2c[nH]c3ccccc23)NC(=O)N2CCC3(C=Cc4ccccc43)CC2)C1,3,inactive,inactive,–,–,–
C[C@@H]1O[C@@H](O[C@@H]2[C@@H](O)[C@H](O[C@@H]3[C@@H](O)[C@@H](O)[C@H](O[C@H]4[C@H](OC(=O)[C@]56CCC(C)(C)C[C@H]5C5=CCC7[C@@]8(C)C[C@H](O)[C@H](O[C@@H]9O[C@H](C(=O)O)[C@@H](O)[C@H](O)[C@H]9O)[C@@](C)(CO)C8[C@H](O)C[C@@]7(C)[C@]5(C)CC6)OC[C@H](O)[C@@H]4O)O[C@H]3C)OC[C@H]2O)[C@H](O)[C@H](O)[C@H]1O (stereo not given in full),-0.763,–,–,10.8% [at 11.2 µM],15.6% [at 11.2 µM],–
CC(=O)N[C@H]1[C@H](O[C@H]2CC[C@@]3(C)C(CC[C@]4(C)C3CC=C3C5CC(C)(C)CC[C@]5(C(=O)O)[C@H](O)C[C@]34C)C2(C)C)O[C@H](CO[C@@H]2OC[C@H](O)[C@H](O)[C@H]2O[C@@H]2OC[C@@H](O)[C@H](O)[C@H]2O)[C@@H](O)[C@@H]1O (stereo not given in full),-19.1,inactive,inactive,–,–,–
CC(=O)OCC(=O)Nc1cc(C#N)cc(NC(=O)COC(C)=O)c1Cl,2.33,inactive,inactive,–,–,–
Cc1cccc(N(C)C(=S)Oc2ccc3c(c2)CCC3)c1,-3,inactive,inactive,–,–,–
NC1CCCCN(c2c(F)cc3c(=O)c(C(=O)O)cn(C4CC4)c3c2Cl)C1 (stereo not given),-8.59,inactive,inactive,–,–,–
Cc1occc(=O)c1O[C@@H]1O[C@H](CO[C@@H]2OC[C@](O)(CO)[C@H]2O)[C@@H](O)[C@H](O)[C@H]1O,0,inactive,inactive,–,–,–
CC(O)C1NC(=O)C2CCCN2C1=O (stereo not given),-25.2,inactive,inactive,–,–,–
CC1=C2C(=O)C=C(CO[C@@H]3O[C@H](CO)[C@@H](O)[C@H](O)[C@H]3O)[C@@H]2[C@H]2OC(=O)[C@H](C)[C@@H]2CC1,-19.6,inactive,inactive,–,–,–
O=C1NC(=Nc2ccccc2F)S/C1=C\c1ccc(C(=O)O)cc1,0.333,inactive,inactive,–,–,–
O=C(O)Cc1nn(Cc2nc3cc(C(F)(F)F)ccc3s2)c(=O)c2nccnc12,-6.33,inactive,inactive,–,–,–
CCC(=O)OCC(=O)[C@@]1(OC(=O)CC)[C@@H](C)C[C@H]2[C@@H]3CCC4=CC(=O)C=C[C@]4(C)[C@@]3(F)[C@@H](O)C[C@@]21C,-5,inactive,inactive,–,–,–
COc1cc2c(cc1OC)CN(C(=O)[C@@H](NCc1ccncc1)C(C)(C)C)CC2,5.25,inactive,inactive,–,–,–
C/C1=C\CC[C@]2(C)O[C@H]2C(=O)c2c(C)coc2C1,20.5,inactive,inactive,–,–,–
CCNC(=O)C1OC(n2cnc3c(N)nc(NCCc4ccc(CCC(=O)O)cc4)nc32)C(O)C1O (stereo not given),-5.73,inactive,inactive,–,–,–
Nc1nc2c(ncn2CCC(CO)CO)c(=O)[nH]1,-5.36,inactive,inactive,–,–,–
CC1(C)CCCC2(C)C(C(=O)O)=CCC12 (stereo not given),-24.4,inactive,inactive,–,–,–
COC(=O)C(Cc1ccccc1)NC(=O)c1ccccc1 (stereo not given),6.87,inactive,inactive,–,–,–
CN1CCc2nc(C(=O)N[C@@H]3C[C@@H](C(=O)N(C)C)CC[C@@H]3NC(=O)C(=O)Nc3ccc(Cl)cn3)sc2C1,1.91,inactive,inactive,–,–,–
COc1cc(O)c(C(=O)CCc2ccc(O)cc2)c(O[C@@H]2O[C@H](CO)[C@@H](O)[C@H](O)[C@H]2O)c1,–,inactive,inactive,–,–,7.38 µM (active)
O=C1C=CC(O)(/C=C/C(=O)OC[C@H]2O[C@@H](Oc3ccc(O)cc3)[C@H](O)[C@@H](O)[C@@H]2O)C=C1,6.25,inactive,inactive,–,–,–
Cc1cc(O)cc(O[C@@H]2O[C@H](CO)[C@@H](O)[C@H](O)[C@H]2O)c1,-6.11,inactive,inactive,–,–,–
CCOc1ncc(S(=O)(=O)N2CCN(CC)CC2)cc1-c1nc2c(CC)n(CCOC)nc2c(=O)[nH]1,-9.07,inactive,inactive,–,–,–

SMILES,activation [1] [%],Potency [2],Potency [3],"activity change, negative = inhibition [2]","activity change, negative = inhibition [3]",Potency [1]
CC1(C)CC[C@]23CO[C@@]4(CCC5[C@@]6(C)CC[C@H](O[C@@H]7OC[C@H](O[C@@H]8O[C@H](CO)[C@@H](O)[C@H](O)[C@H]8O[C@@H]8OC[C@@H](O)[C@H](O)[C@H]8O)[C@H](O)[C@H]7O)[C@@](C)(CO)C6CC[C@@]5(C)[C@]4(C)CC2=O)[C@@H]3C1 (stereo not given in full),18.3,inactive,inactive,–,–,–
Cc1onc(C(=O)N2CCN(C(c3ccc(Cl)cc3)c3ccc(Cl)cc3)CC2)c1[N+](=O)[O-],10.7,inactive,inactive,–,–,–
CC(O)C(=O)/C=C/C=C/C(=O)OC1C=C2COC(=O)C2(O)C2(C)CCCC(C)(C)C12 (stereo not given),10.7,inactive,inactive,–,–,–
C[C@@H]1O[C@@H](O[C@H]2[C@@H]3C=CO[C@@H](O[C@@H]4O[C@H](CO)[C@@H](O)[C@H](O)[C@H]4O)[C@@H]3[C@@]3(CO)O[C@@H]23)[C@H](O)[C@H](OC(=O)/C=C/c2ccccc2)[C@H]1O,0.763,inactive,inactive,–,–,–
CC1(C)CC[C@]2(C(=O)O[C@@H]3O[C@H](CO)[C@@H](O)[C@H](O)[C@H]3O)CC[C@]3(C)C(=CCC4[C@@]5(C)C[C@H](O)[C@H](O[C@@H]6OC[C@@H](O)[C@H](O)[C@H]6O)[C@@](C)(CO)C5CC[C@]43C)C2C1 (stereo not given in full),11.6,inactive,inactive,–,–,–
C[C@@H]1O[C@@H](OC[C@H]2O[C@@H](Oc3cc(O)cc4c3C(=O)C(O)(Cc3ccc(O)cc3)O4)[C@H](O)[C@@H](O)[C@@H]2O)[C@H](O)[C@H](O)[C@H]1O (stereo not given in full),-11.5,inactive,inactive,–,–,–
N#Cc1c[nH]c2c(C(=O)N3CCN(CCc4ccc(F)cc4)CC3)cccc12,-18.8,inactive,inactive,–,–,–
COc1cc(C)c(C(=O)O[C@H]2[C@@H](O)[C@H](n3ccc(=O)[nH]c3=O)O[C@@H]2CO)c(OC)c1,-3.05,inactive,inactive,–,–,–
COc1ccc([C@H]2OC[C@H]3[C@@H]2CO[C@@H]3c2ccc(O[C@@H]3O[C@H](CO)C(O)[C@H](O)[C@H]3O)c(OC)c2)cc1OC (stereo not given in full),-1.79,inactive,inactive,–,–,–
CCCCCCCCC(=O)N[C@H](CN1CCCC1)[C@H](O)c1ccc2c(c1)OCCO2,-1,inactive,inactive,–,–,–
COC(=O)C(C)C1CCC2(C)C(=O)C=CC(C)(O)C2C1O (stereo not given),26,inactive,inactive,–,–,–
CC(=O)OC1C=C(C(=O)O)C2(CO)CCC(C)C(C)(CCc3ccoc3)C2C1 (stereo not given),-25.2,inactive,inactive,–,–,–
CC1CC[C@]2(C(=O)O)CC[C@]3(C(=O)O)C(=CCC4[C@@]5(C)CC[C@H](OC6OC(C)C(O)C(OC7OC(CO)C(O)C(O)C7O)C6O)C(C)(C)C5CC[C@]43C)C2C1C (stereo not given in full),-8.04,inactive,inactive,–,–,–
COC(=O)[C@@H](NC(=O)[C@H](CC(C)C)NC(=O)N(Cc1ccccc1)C[C@@H](O)[C@H](Cc1ccccc1)NC(=O)OC(C)(C)C)C(C)C,19.7,–,–,-10% [at 11.2 µM],16.3% [at 11.2 µM],–
CCCCCCc1cccc(NC(=O)[C@H](N)CCP(=O)(O)O)c1,1,inactive,inactive,–,–,–
C=C(COC(=O)C(O)C(O)CN)C12OC1C1(C)C(=CC2=O)C(O)C(O)CC1C (stereo not given),-7.63,inactive,inactive,–,–,–
C[C@@H]1O[C@@H](O[C@H]2[C@H](O[C@H]3[C@H](O[C@H]4CC[C@@]5(C)C(CC[C@]6(C)C5CC=C5[C@@H]7CC(C)(C)C[C@@H](O)[C@]7(C)CC[C@]56C)[C@@]4(C)CO)O[C@H](C(=O)O)[C@@H](O)[C@@H]3O)OC[C@H](O)[C@@H]2O)[C@H](O)[C@H](O)[C@H]1O (stereo not given in full),3.82,inactive,inactive,–,–,–
C[C@@H]1C[C@@H]([C@@H](O)C(C)(C)O)O[C@H]2C[C@@]3(C)C(=C12)C[C@H](O)[C@H]1[C@@]2(C)CCC(=O)C(C)(C)C2CC[C@@]13C (stereo not given in full),-6.87,inactive,inactive,–,–,–
CC(=O)OC[C@@]12[C@@H](OC(C)=O)C[C@@H](C)[C@](C)([C@@H]3C[C@H]4C=CO[C@H]4O3)[C@H]1CCC[C@]21CO1,0,inactive,inactive,–,–,–
C[C@@H]1O[C@@H](O[C@H]2[C@H](O)[C@@H](O[C@@H]3O[C@H](CO)[C@@H](O)[C@H](O[C@@H]4O[C@H](CO)[C@@H](O)[C@H](O)[C@H]4O)[C@H]3O)[C@H](O[C@H]3CC[C@@]4(C)C(=CC[C@@H]5C4CC[C@@]4(C)C5C[C@@H]5OC6(CC[C@@](C)(CO[C@@H]7O[C@H](CO)[C@@H](O)[C@H](O)[C@H]7O)O6)[C@@H](C)[C@@H]54)C3)O[C@@H]2CO)[C@H](O)[C@H](O)[C@H]1O (stereo not given in full),-25.2,–,–,9.58% [at 11.2 µM],9.26% [at 11.2 µM],–
C[C@@H]1CCCN1CCc1cc2cc(-c3ccc(C#N)cc3)ccc2o1,-11.5,inactive,inactive,–,–,–
CCOc1nc(NC(=O)Cc2cc(OC)ccc2OC)cc(N)c1C#N,15,inactive,inactive,–,–,–
